PubChem BioAssay AID652126 (The Scripps Research Institute Molecular Screening Center, 2013)
Among all 370,000 compounds or so, about 3,700 (1%) were called active. Shown is part of a subset that was picked to be rich in actives. A number with no mark means an inactive call.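 How the source made its calls: active means activation above the mean over all tested compounds plus 3 SD (cut at about 0.9% in these data); inactive means the rest.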

Each compound was assayed on Nuclear hormone receptor DAF-12 (Strongyloides stercoralis) (assay: ssDAF-12 driven luciferase reporter activation – cell-based, luminescence, HEK293, GRIP1 co-expression, lit1-tk-luc, primary screen (AID 652126;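 further: 0% = DMSO-only wells and 100% = 3 µM delta7-dafachronic acid wells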)). Conditions: HEK293 ssDAF-12/GRIP1 lit1-tk-luc reporter, at 6.8 µM, hits give high values, % of 3 µM dafachronic acid response.
CCOc1ccc(-n2c(SCC(=O)Nc3cc(C)c(NC(=O)c4ccccc4)cc3OC)nnc2-c2cccs2)cc1 showed an activation of -1.35%. C[C@H]1CCC/C=C/C(=O)c2c(O)cc(O)cc2CC(=O)O1 was tested, and the activation was -1.77%. For Cc1nnsc1C(=O)Nc1cccc(Cl)c1C, the activation was -1.69%. For Nn1c(SCC(=O)Nc2nccs2)nncc1=O, the activation was -2.06%. With c1ccc(Cc2c(-c3ccco3)nc3c4ccccc4ccn23)cc1 the activation was 3.52% (active). With Cc1ccc(S(=O)(=O)N2CCOCC2)cc1C(=O)OC1CCCCC1=O (configuration not stated) the activation was 1.21% (active). Cc1ccc(CSc2nnc(SCC(=O)NN=Cc3cc(Br)ccc3F)s2)cc1 was tested, and the activation was -1.54%. CCC(=O)N1CCC(C(N)=O)(N2CCCCC2)CC1 showed an activation of -1.29%. Compound CCCn1nc(C(=O)NNC(=O)CSCC(=O)Nc2cc(C)on2)c2ccccc2c1=O has an activation of -0.87%. With CCCN(c1ccc(C)cc1)c1nc(=O)c2cccnc2s1 the activation was 1.12% (active). COP(=O)(O)CNC(=O)OCc1ccccc1 was tested, and the activation was -0.73%. In the case of C=CCN(C)CC#Cc1ccccc1, the activation is reported as -0.95%. With Cc1c(C(=O)Nc2ccccn2)oc2ccc(Br)cc12 the activation was 1.84% (active). In the case of Cc1ccc(-n2c(SCC(=O)Nc3ccc(S(=O)(=O)Nc4nccs4)cc3)nnc2-c2cccnc2)cc1, the activation is reported as -1.03%. In the case of CC1CC(C)CN(CCCNC(=O)c2csc3c2CCCCC3)C1 (configuration not stated), the activation is reported as -1.8%. In the case of CC(=O)NC(c1cccc(F)c1)c1nc(-c2cccc(F)c2)cs1 (configuration not stated), the activation is reported as -0.87%. For Cc1cccc(Nc2nc(-c3ccccc3)cs2)n1, the activation was 2.9% (active). In the case of O=[N+]([O-])c1ccc2oc(-c3cccc(O)c3)nc2c1, the activation is reported as 3.74% (active). In the case of COCC(=O)N[C@@H]1C[C@@H]2O[C@@H](CO)CC[C@@H]2O[C@@H]1CCc1ccc(-c2ccccc2)cc1, the activation is reported as -1.17%. CC(c1c[nH]c2ccccc12)c1c(-c2ccccc2)n(C)c2ccccc12 (configuration not stated) showed an activation of -0.45%. O=C(OCc1cn(-c2ccc(Cl)c(Cl)c2)nn1)c1ccccc1Cl gave an activation of -1.04%. C#CCN([C@H](C(=O)OC)C(C)CC)S(=O)(=O)c1ccccc1Br (some centres not stated) was tested, and the activation was -1.85%. In the case of O=C1CC[C@@]23CCCN2C(=O)CCC[C@H]3[C@H]1Cc1ccccc1, the activation is reported as -1.31%. For CCOC(=O)c1ccn(S(=O)(=O)c2ccc(C)cc2)c1-c1ccccc1, the activation was -1.27%. In the case of CCOC(=O)C(NC(=O)CC(C)C)(Nc1sc2c(c1C(N)=O)CCCC2)C(F)(F)F (configuration not stated), the activation is reported as -0.54%. Work on O=C(Nc1cccc(Cl)c1)OC1CC2CC1[C@H]1CCCCN1[C@H]2Cc1ccccc1 (some centres not stated) yielded an activation of -1.06%. Compound O=C(C1CCCN1S(=O)(=O)c1ccccc1)N1CCc2ccccc2C1 (configuration not stated) has an activation of -1.12%. C[C@@H]1CN([C@@H](C)CO)C(=O)c2cccc(NC(=O)Nc3cccc4ccccc34)c2O[C@H]1CN(C)S(=O)(=O)c1ccccc1F gave an activation of -2.39%. Work on C=CCNc1nc(Nc2ccc(Cl)cc2)nc(OC)n1 yielded an activation of -0.26%. With CCN(CCCNC(=O)C1CCN(S(=O)(=O)c2cnc[nH]2)CC1)c1ccccc1 the activation was -1.52%. With CCOc1ccc(NC(=O)c2ccc(NC(=O)COC(=O)c3ccc(NC(=O)CC#N)cc3)cc2)cc1 the activation was 0.93% (active). For N#Cc1c(NC(=O)C2CCCO2)sc2c1CCCCC2 (configuration not stated), the activation was 2.81% (active). CCOC(=O)c1c(/N=C/c2cc(C)ccc2O)sc2c1CCC2 was tested, and the activation was -1.3%. Work on O=C(/C=C/Nc1ccc(S(=O)(=O)Nc2cnc3ccccc3n2)cc1)c1cccnc1 yielded an activation of -0.79%. For COc1cccc(/C=C2\CC3(OC(C)=O)CCCN2C3)c1 (configuration not stated), the activation was -1.47%. Work on CN(C)/C=C1\C=C(c2ccccc2)OC1=O yielded an activation of -0.4%. For O=S1(=O)c2c(cccc2N2CCSCC2)Oc2ccccc2CN1Cc1cn(Cc2ccc(F)cc2)nn1, the activation was -1.43%. For CCC1C(=O)c2ccccc2N(C)C1=O (configuration not stated), the activation was -0.91%. With Fc1ccc(-c2nnc(CSc3nnc(-c4ccc5c(c4)OCO5)o3)o2)cc1 the activation was -1.18%. Compound COc1ccc(C2CC(c3cccs3)=NN2c2nc(C)c(C(C)=O)s2)cc1OC (configuration not stated) has an activation of -0.94%. c1ccc2sc(NN=C3CCCC3)nc2c1 was tested, and the activation was 1.21% (active). For CCOC(=O)c1nc(-c2ccc3c(c2)OCO3)[nH]c1C, the activation was -1.3%. In the case of O=C(C1CCN(S(=O)(=O)c2cnc[nH]2)CC1)N1CCN(Cc2ccc3c(c2)OCO3)CC1, the activation is reported as 1.02% (active). For COc1ccc(CNC(=O)COc2ccccc2C(=O)c2cnn(-c3ccccc3)c2)cc1OC, the activation was -0.31%. COc1ccc(NC(=O)CC2C(=O)OCC3CCCCN32)cc1Cl (configuration not stated) was tested, and the activation was -1.7%. With C/C(=N\NC(=O)c1cccnc1)c1ccc(-n2ccnc2)cc1 the activation was -1.15%. In the case of c1ccc(-c2cc(-c3ccccc3)[nH]n2)cc1, the activation is reported as 2.27% (active). For O=C(NCCC1=CCCCC1)C1CCN(S(=O)(=O)c2ccc(Cl)s2)CC1, the activation was -0.79%. For Cc1ccc(NC(=O)CN2CCc3ccccc3C2)cc1C, the activation was 1.3% (active). Compound O=C(c1cc(C2CCCCN2S(=O)(=O)c2ccccc2)on1)N1CCOCC1 (configuration not stated) has an activation of -1.54%. Work on COc1ccc(Cn2cc(COC(=O)N(C)Cc3ccccc3)nn2)cc1 yielded an activation of -1.12%. Compound CC(C)C(C#CC1CC1)N(Cc1ccc2c(c1)OCO2)C(N)=NC(=O)/C=C/c1cccc(C(F)(F)F)c1 (configuration not stated) has an activation of -1.84%. COc1ccc(-c2cc(-c3nnc(SCc4ccc([N+](=O)[O-])cc4)n3N)[nH]n2)cc1 was tested, and the activation was -0.73%. Work on Cc1nnc(-c2ccc(Oc3ccc(C)c(C)c3)c([N+](=O)[O-])c2)o1 yielded an activation of -0.81%. COC(=O)CCc1sc(Nc2ccc(Br)cc2)nc1-c1ccc(OC)cc1 showed an activation of -1.64%. For CCn1c2ccccc2c2cc(NC(=O)CSc3nnc(-c4ccccc4)n3-c3ccc(C)cc3)ccc21, the activation was -1.2%. In the case of Cc1c(C(N)=O)sc2ncn(CCOc3ccccc3)c(=O)c12, the activation is reported as -2.14%. With S=C(NN=Cc1ccccn1)Nc1ccccn1 the activation was 1.63% (active). Work on Cc1ccccc1OCc1nnc(SCC(=O)N2c3ccccc3Sc3ccc(Cl)cc32)o1 yielded an activation of -1.28%. COc1ccc(-n2c(COc3ccc(C)cc3)nnc2SCC(=O)Nc2ccc(Oc3ccccc3)cc2)cc1 gave an activation of -1.71%. C=CCN1[C@@H](Cc2ccccc2)COc2cccc(N3CCSCC3)c2S1(=O)=O gave an activation of -1.93%. N#C/C(=C/c1ccc(Cl)cc1)NC(=O)c1ccccc1 gave an activation of -1.06%. Compound CCOC(=O)C1CCN(C(=O)C(C)(C)NC(=O)Nc2ccccc2Cl)CC1 has an activation of -0.72%. Compound COc1ccc(Nc2cc(=O)n(-c3ccccc3)c3c2c(=O)n(C)c(=O)n3C)cc1 has an activation of -0.93%. With O=C(Nc1ccc(Cl)cc1)C1c2cccc[n+]2CC(=O)N1Cc1ccc2c(c1)OCO2 (configuration not stated) the activation was 2.86% (active). Cc1ccc(NC(=O)c2cnc(SCC(=O)NCC3CCCO3)n(C)c2=O)cc1 (configuration not stated) was tested, and the activation was 1.27% (active). In the case of CC(=O)Nc1ccc(NC(=O)COc2ccccc2C(=O)Nc2cccc(Cl)c2Cl)cc1, the activation is reported as 1.78% (active). Compound Cc1cccc(C(=O)Nc2c(-c3ccc(F)cc3)nc3ncccn23)c1 has an activation of -1.19%. O=C1CC(c2ccc3c(c2)OCO3)N=C2N(CC3CC3)C/C(=C/c3ccccc3)N12 (configuration not stated) showed an activation of -1.93%. Work on O=C(OCC#CCSc1nnc(-c2ccco2)o1)c1ccc(F)cc1 yielded an activation of -0.22%. Compound Cc1ccc(Cn2cc(CN3[C@@H](CC(C)C)COc4ccc(Cl)cc4S3(=O)=O)nn2)cc1 has an activation of -1.11%. With COc1ccccc1C1=Nc2cccc3cccc(c23)N1 the activation was -1.81%. C[C@@H]1ON(C)[C@H]2C[C@H]3c4[nH]c5cccc(-c6ccc7c(c6)OCO7)c5c4CCN3C[C@@H]12 showed an activation of -0.56%. With Cc1ccc(NC(=O)Cc2cccc(F)c2)c(S(=O)(=O)N2CCOCC2)c1 the activation was -0.55%. In the case of CCOC(=O)c1nnn(CC(=O)Nc2cccc(F)c2)c1C(=O)OCC, the activation is reported as -1.33%. Work on Cc1ccc(-n2c(SCC(=O)Nc3ccc(S(=O)(=O)Nc4nccs4)cc3)nnc2-c2ccncc2)cc1 yielded an activation of -1.76%. For Cc1nc2ccc(C(=O)N3CCN(C(=O)C(C)(C)C)CC3)cc2n1C1CCCC1, the activation was -1.22%. With O=C(CNC(=O)c1ccccc1)OC(C(=O)Nc1cc([N+](=O)[O-])ccc1F)c1ccccc1 (configuration not stated) the activation was -2.1%. Work on CCOc1ccc(N2CC(C(=O)N/N=C/c3sccc3C)CC2=O)cc1 (configuration not stated) yielded an activation of -1.57%. For Cc1cnc(NC(=O)c2ccc(Cl)nc2)s1, the activation was 1.34% (active). CCCC1CCC2(CCCN2CCOC(=O)NCc2ccccc2)CC1 (configuration not stated) showed an activation of -2.14%. Work on COc1ccc(Cn2cc(CN3[C@@H](CC(C)C)COc4cc(Br)ccc4S3(=O)=O)nn2)cc1 yielded an activation of -0.66%. Cc1cc(C)nc(NS(=O)(=O)c2ccc(N/C=C\C(=O)c3cccs3)cc2)n1 was tested, and the activation was 1.14% (active). In the case of CC(C)C(=O)Nc1c(C(=O)c2ccc(F)cc2)oc2ccccc12, the activation is reported as -0.79%. CCCCOCCCNC(=O)C[C@H]1C[C@@]2(C(=O)OC)C(=C[C@H](C(C)(C)C)O[C@@H]2C)N(CCc2ccc(OC)c(OC)c2)C1=O showed an activation of -1.19%. In the case of C=CS(=O)(=O)N(Cc1nnn(Cc2ccccc2)c1Br)[C@H](C(=O)OC)C(C)C, the activation is reported as -1.75%. NNc1nc2c(Cl)cccc2s1 showed an activation of -0.81%.
